Test results as given in PubChem BioAssay (Tox21).
Results filed as inconclusive are left out. Unmarked numbers belong to inactive results. The source made the active and inactive calls. The call rests on the fitted dose curve; in most records, active means well fitted cell-killing curve with a large enough effect in the repeat runs; inconclusive means weak or mixed curves, or effect the other way; inactive means flat fitted curve, though single readings scatter.

assay: cAMP Responsive Elements (CRE) small molecule agonists, cell-based qHTS assay: qHTS cell viability counter screen (AID 2060914); conditions: CRE-bla HEK293T viability, CellTiter-Glo luminescence, 5 h; series mostly up to 92.4 µM; activity change, negative = cytotoxicity: at the top concentration; further: nearly all actives have a fitted effect of over 50% in size
Outline: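 CRE-bla HEK 293T cells, plated 18 h at 37 °C, were exposed to compounds for 3 h at 37 °C/5% CO2. Viability was then measured in the same wells by CellTiter-Glo luminescence after 30 min at room temperature.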
On the % scale 0 is the no-effect control and ±100 the full control effect; potency means the concentration at half of the fitted maximal effect.

Q: For `N#Cc1cc(I)c(O)c(I)c1`, which “activity change, negative = cytotoxicity” value is on record?
A: 5.68%

Q: Which “activity change, negative = cytotoxicity” value does the source give for `CCc1cc(OC)c(C[C@H](C)N)cc1OC` here?
A: -5.45%

Q: Which “activity change, negative = cytotoxicity” value does the source give for `CCOP(=S)(OCC)SCS(=O)(=O)CC` here?
A: -5.37%

Q: For `C=CC(=O)OCC(C)C`, which “activity change, negative = cytotoxicity” value is on record?
A: 6.42%

Q: Which “activity change, negative = cytotoxicity” value does the source give for `CSc1nc(N=[N+]=[N-])nc(NC(C)C)n1` here?
A: 0.376%

Q: Which Potency does the source give for `N#CS` here?
A: inactive

Q: With `C=CCN=C=S` as the compound, how does the Potency read?
A: inactive

Q: With `[N-]=[N+]=[N-]` as the compound, how does the Potency read?
A: inactive

Q: For `C1CCC(NC2CCCCC2)CC1`, which Potency is on record?
A: inactive

Q: For `COC(=O)C(C)N(C(=O)c1ccco1)c1c(C)cccc1C` (stereo not given), which “activity change, negative = cytotoxicity” value is on record?
A: 0.499%

Q: With `N#CCCCCC#N` as the compound, how does the Potency read?
A: inactive

Q: Which “activity change, negative = cytotoxicity” value does the source give for `O=C(N[C@H](c1ccccc1)[C@@H]1CN2CCC1CC2)c1c(Cl)ccc(C(F)(F)F)c1Cl` here?
A: 12.8%

Q: For `[O-][Br+2]([O-])O`, which “activity change, negative = cytotoxicity” value is on record?
A: -5.52% [at 42.5 µM]

Q: Which “activity change, negative = cytotoxicity” value does the source give for `CCC(Br)(CC)C(=O)NC(N)=O` here?
A: 0.267%

Q: With `CSC(=O)c1c(C(F)F)nc(C(F)(F)F)c(C(=O)SC)c1CC(C)C` as the compound, how does the “activity change, negative = cytotoxicity” value read?
A: -10.5%

Q: With `CO/N=C(/C1=NOCCO1)c1ccccc1Oc1ncnc(Oc2ccccc2Cl)c1F` as the compound, how does the “activity change, negative = cytotoxicity” value read?
A: -16.5%

Q: Which “activity change, negative = cytotoxicity” value does the source give for `C/C=C/CC#N` here?
A: -11.5%

Q: For `OCCSCSCCO`, which “activity change, negative = cytotoxicity” value is on record?
A: 1.37%

Q: Which Potency does the source give for `Cc1cc(N=Nc2ccccc2C)ccc1N` here?
A: inactive

Q: With `O=CC(Br)(Br)Br` as the compound, how does the “activity change, negative = cytotoxicity” value read?
A: 26%

Q: With `NC1CCC(CC2CCC(N)CC2)CC1` (stereo not given) as the compound, how does the “activity change, negative = cytotoxicity” value read?
A: 16.9%

Q: With `N#Cc1sc2c(=O)c3ccccc3c(=O)c=2sc1C#N` as the compound, how does the Potency read?
A: 54.5 µM (active)

Q: For `O=C(O)C(F)(F)C(F)(F)C(F)(F)C(F)(F)C(F)(F)C(F)(F)C(F)(F)C(F)(F)C(F)(F)F`, which “activity change, negative = cytotoxicity” value is on record?
A: 16.1%

Q: Which “activity change, negative = cytotoxicity” value does the source give for `COc1cccc2c1cc([N+](=O)[O-])c1c(C(=O)O)cc3c(c12)OCO3` here?
A: 13.5%

Q: For `O=c1[nH]c2ccccc2o1`, which “activity change, negative = cytotoxicity” value is on record?
A: 11.9%

Q: For `Nc1ncn[nH]1`, which Potency is on record?
A: inactive

Q: For `CN(C)[C@@H]1C(=O)C(C(N)=O)=C(O)[C@@]2(O)C(=O)C3=C(O)c4c(O)ccc(Cl)c4[C@@](C)(O)[C@H]3C[C@@H]12`, which “activity change, negative = cytotoxicity” value is on record?
A: 14.5%

Q: With `C[N+]1(CCF)[C@@H]2CC[C@H]1CC(OC(=O)C(O)(c1ccccc1)c1ccccc1)C2` (stereo not given in full) as the compound, how does the “activity change, negative = cytotoxicity” value read?
A: 6.21% [at 42.5 µM]

Q: Which “activity change, negative = cytotoxicity” value does the source give for `CCCCCON=O` here?
A: 6.05%

Q: For `Nc1nc(N)c(N)c(N)n1`, which “activity change, negative = cytotoxicity” value is on record?
A: -0.697%

Q: Which “activity change, negative = cytotoxicity” value does the source give for `O=C(N[C@H]1CN2CCC1CC2)c1cc2ccoc2cn1` here?
A: 17%

Q: With `CCC[N+](=O)[O-]` as the compound, how does the Potency read?
A: inactive

Q: Which “activity change, negative = cytotoxicity” value does the source give for `CCC(C)(NC(=O)c1cc(Cl)c(C)c(Cl)c1)C(=O)CCl` (stereo not given) here?
A: -29.7%

Q: Which “activity change, negative = cytotoxicity” value does the source give for `Cc1cc(C2CC2)nc(Nc2ccccc2)n1` here?
A: -29.4%

Q: For `COc1ccccc1N`, which Potency is on record?
A: inactive

Q: With `CCCC(Cn1cncn1)c1ccc(Cl)cc1Cl` (stereo not given) as the compound, how does the “activity change, negative = cytotoxicity” value read?
A: -3.94%

Q: With `CO/N=C(\C(=O)OC)c1ccccc1CO/N=C(\C)c1cccc(C(F)(F)F)c1` as the compound, how does the “activity change, negative = cytotoxicity” value read?
A: -20.1%

Q: With `CCCN(CCC)c1c([N+](=O)[O-])cc(C(C)C)cc1[N+](=O)[O-]` as the compound, how does the Potency read?
A: inactive

Q: Which “activity change, negative = cytotoxicity” value does the source give for `CCOP(=O)(OCC)Oc1cc(C)nc(C(C)C)n1` here?
A: -0.118%

Q: With `NC(=O)CCl` as the compound, how does the “activity change, negative = cytotoxicity” value read?
A: -10.2%
